# ST2 inh = inhibitors of human ST2 (IL1RL1) binding to IL-33 | AlphaLISA ST2-Fc/biotin-IL-33 interaction, 1 h | AID 1259354 | inhibition, % for hits at 17 µM | Q01638 | hit rate 2.3% among 78,000; in the data active = inhibition above about 30%
# Target sequence (Q01638 whole entry, looked up): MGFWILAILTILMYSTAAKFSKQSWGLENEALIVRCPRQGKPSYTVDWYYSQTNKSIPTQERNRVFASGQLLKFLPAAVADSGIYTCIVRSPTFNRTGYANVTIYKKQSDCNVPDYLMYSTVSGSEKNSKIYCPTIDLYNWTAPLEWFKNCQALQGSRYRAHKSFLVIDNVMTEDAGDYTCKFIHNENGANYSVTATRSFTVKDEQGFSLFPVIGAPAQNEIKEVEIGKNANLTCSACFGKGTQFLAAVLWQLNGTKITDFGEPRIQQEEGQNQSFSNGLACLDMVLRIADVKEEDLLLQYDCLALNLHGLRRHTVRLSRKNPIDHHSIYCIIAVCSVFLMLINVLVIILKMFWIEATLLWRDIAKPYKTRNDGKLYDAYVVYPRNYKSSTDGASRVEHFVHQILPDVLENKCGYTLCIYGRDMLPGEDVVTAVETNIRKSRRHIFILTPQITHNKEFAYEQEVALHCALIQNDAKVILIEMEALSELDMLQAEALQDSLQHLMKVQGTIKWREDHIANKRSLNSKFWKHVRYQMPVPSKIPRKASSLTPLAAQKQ
# The depositor's hits bear a star; i = inactive; ! = a repeat was not active. This is one part of a sample in which hits are shown more often than they occur.
SMILES,ST2 inh
O=C(NC(=O)c1ccccc1)Oc1ccc([N+](=O)[O-])cc1,i
CCOc1ccccc1CN1CCSCC1,31%*
O=c1nc(-c2ccccc2)c2ccccc2[nH]1,i
CC1=C(C(N)=O)C(c2cccnc2)n2nc(SCc3ccccc3Cl)nc2N1 (stereo not drawn),i
Nc1c(C(=O)Nc2ccc(F)c(Cl)c2)nnn1Cc1ccc(F)cc1,i
CC1(C)CC(=O)C2=C(C1)OC(N)=C(C#N)C2c1ccc(OC(=O)c2ccccc2Cl)cc1 (stereo not drawn),i
CC(=O)NCCSc1c(C)[nH]c2ccccc12,i
O=C(NCc1ccc(Cl)cc1)NCC1CNCCOC1 (stereo not drawn),i
CCC1=C(c2ccc(OC)cc2)S(=O)(=O)N(CC(=O)Nc2ccccc2OC)C1=O,i
O=C1NC(=O)c2cc(N=Cc3ccc(Cl)cc3Cl)ccc21,70%*
O=C(CN1C(=O)C2CCCCN2C(=O)c2ccccc21)NCc1ccc(F)cc1 (stereo not drawn),37%*
COCCN(Cc1cnn(C)c1)C(=O)c1cncc(C)c1,i
O=S(=O)(c1cccnc1)N1CCn2c1nc1ccccc12,i
CC(C)(C)CC(=O)N1C[C@@H]2C[C@H](C1)c1ccc(NS(=O)(=O)c3ccccc3C#N)c(=O)n1C2,i
O=C(Nc1ccc2[nH]c(=O)[nH]c2c1)c1ccc([N+](=O)[O-])cc1,i
COc1ccccc1/C=C1\C(=O)N(c2ccc(Cl)cc2Cl)N=C1C,i
COc1ccc(CNC(=O)c2ccc3c(c2)NC(=O)C2CCCCN32)cc1 (stereo not drawn),i
CCc1cccc(NC(=O)c2cc3cc4ccc(OC)cc4nc3o2)c1,i
Cc1ccc(-n2c(SCC(=O)Nc3nccs3)nc3c(c2=O)SCC3)cc1,i
O=C(CC[C@@H]1CNC(=O)[C@@H]2C[C@H](NC(=O)c3ccc(F)c(Cl)c3)CN12)NCc1ccccc1,i
O=[N+]([O-])c1ccc(-c2cn3cc(Br)ccc3n2)cc1,31%*
c1ccc2c(c1)nc(N1CCCC1)n2CCN1CCCCC1,i
Cc1ccccc1/C=C1\Sc2ccccc2N(CC(=O)NC(C)c2ccccc2)C1=O (stereo not drawn),32%*
O=[N+]([O-])c1ccc(O)c(C=Nc2ccc3oc(Cc4ccccc4)nc3c2)c1,48%*
Cc1ccc(Nc2cc(C)nc(Nc3ccc(NC(=O)c4ccc(C(C)(C)C)cc4)cc3)n2)cc1,i
SMILES,ST2 inh
C=CCSc1nnc2c(n1)OC(c1ccsc1)Nc1ccccc1-2 (stereo not drawn),i
CC1=C(C(N)=O)C(c2ccccc2)n2nc(SCc3ccccc3)nc2N1 (stereo not drawn),i
CN1C[C@@H](N)C[C@H]1C(=O)NC(C)(C)CNc1cccc(Cl)c1,i
COc1cc(/C=C2/C(=O)N(c3ccccc3)N=C2C)ccc1OCCOCCOc1ccccc1,45%*
Cc1ccc(C)c(NS(C)(=O)=O)c1,i
CC(=O)Nc1cccc(C(=O)Nc2ccccc2Cl)c1,i
O=C(c1cccc([N+](=O)[O-])c1)N1CCOCC1,i
O=C(O)c1cccc(NC2=CC(=NS(=O)(=O)c3cccs3)c3ccccc3C2=O)c1,40%*
O=C1c2ccccc2-c2ccc(Br)cc21,32%*
CCN(C)c1ccc(/C=C2/C(=O)NN(c3cccc(Br)c3)C2=O)cc1,39%*
COc1ccccc1N1CCN(CC[C@H]2CN(C(=O)N3CCOCC3)CC[C@H]2CC(=O)O)CC1,33%*
CC1=NN(c2cccc(F)c2)C(=O)/C1=C/c1ccc(N(C)C)cc1,i
Oc1c(C=Nc2cccc(F)c2)[nH]c2ccc(Br)c(Cl)c12,32%*
CC1=C(C(N)=O)C(c2cccc(F)c2)n2nc(SCc3ccccc3)nc2N1 (stereo not drawn),32%*!
CN1CCC(N2C[C@H](O)C[C@H]2c2nc(Cc3ccc(F)cc3Cl)no2)CC1,31%*
Cc1[nH]c(=O)[nH]c(=O)c1-c1ccc(-c2ccn[nH]2)cc1,i
CC1N=C2c3ccccc3N=C(SCC(=O)c3ccc(F)cc3)N2C1=O (stereo not drawn),i
CN(C)c1ccc(-c2nc3cc(NC(=O)Cc4ccccc4)ccc3o2)cc1,i
CCOCCCNC(=O)C1c2c(n(C)c3ccccc23)SCC(=O)N1C1CCN(Cc2ccccc2)CC1 (stereo not drawn),i
Cc1ccc(C)c(CSC2=NCCN2C(=O)c2ccc(S(=O)(=O)N(C)C)cc2)c1,i
O=C1c2ccccc2C(Nc2ccc(F)cc2)N1Cc1ccccc1 (stereo not drawn),i
CCCCC1(C)OC(=O)C(=Cc2ccc(OC)c(I)c2)C(=O)O1 (stereo not drawn),i
COCCCNC(=O)c1cc2cc3cc(OC)ccc3nc2s1,i
CCOc1ccccc1NS(=O)(=O)c1cc(C)ccc1OC,i
Cc1ccc(-c2nnc(-c3ccc(Cl)cc3)o2)cc1,i
SMILES,ST2 inh
O=[N+]([O-])c1cc(C=Nc2ccc(-c3nc4ncccc4o3)cc2)ccc1Cl,i
COc1ccc(/C=C2\SC(N3CCOCC3)=NC2=O)c(OC)c1,i
CC(C)C1CCC(CO)=CC1/C=C(\CO)C(=O)OCC1(O)CCC(C(C)C)C2C=C(C(=O)O)COC(=O)C21 (stereo not drawn),i
COc1ccc2c(=O)c(-c3ccccc3C)c(C(F)(F)F)oc2c1,75%*
Cc1ccc(C2(O)CCN(c3nc(-c4ccccc4)nc4c3CCC4)CC2)nc1,i
CC1(C)OC2c3ccccc3OC3(C)CCC1CC23 (stereo not drawn),i
Cc1ccccc1CN1CCC(N2CCN(CCO)CC2)CC1,i
O=C(O)CCCC(=O)Nc1ccc(C(=O)O)cc1,i
COc1ccc(-c2cnn(-c3ccccc3)c2N)cc1OC,i
O=C(Nc1c(-c2ccccc2)nc2ccccn12)c1ccccc1Cl,i
Cc1ccccc1-c1cc(C(=O)Nc2ccc(S(N)(=O)=O)cc2)c2ccccc2n1,i
CC(=O)N1N=C(c2ccc(Cl)cc2)OC1(C)C,i
CN(C)c1ccc(/C=c2\sc3nc4ccccc4n3c2=O)cc1,i
CCOc1ccc(N2CC(O)Cn3c2nc2c3c(=O)[nH]c(=O)n2C)cc1 (stereo not drawn),i
CC12CCC3C1C(c1c(cc(O)c(C(=O)c4ccccc4)c1O)O2)C3(C)C (stereo not drawn),31%*
COc1ccc(/C=C(/C#N)c2nc(-c3cccs3)cs2)cc1OC,49%*
Cn1c([C@H]2CCN(Cc3cccc(C#N)c3)C2)nc2ccccc21,i
CCCCn1cnc2oc(-c3ccccc3)c(-c3ccccc3)c2c1=N,i
COc1cc2ccccc2cc1C(=O)Nc1nc(-c2cc3ccccc3oc2=O)cs1,i
O=C1Nc2ccccc2N(O)N1c1ccccc1F,i
COc1ccc(CCn2nc(C(=O)N(C)C)c3c2CCN(C(=O)c2n[nH]c4c2CCCC4)C3)cc1,i
COC(=O)[C@@H]1Cc2ncn(Cc3ccc(Cl)cc3)c2CN1C(=O)c1ccccc1OC,i
O=C(Cn1cnc2sc3c(c2c1=O)CCCC3)NCC(=O)N1CCN(Cc2ccccc2)CC1,i
COc1ccc(CC(=O)Nc2ccc(I)cc2)cc1,i
COc1cc(OC)c(NC(=O)CN2CCN(Cc3ccccc3C)S2(=O)=O)cc1Cl,i
SMILES,ST2 inh
O=C1C(Nc2ccccc2)=CC(=NS(=O)(=O)c2cccs2)c2ccccc21,86%*
CCOCCOC(=O)C1=C(C)NC2=C(C(=O)C(C(=O)OC)C(C)C2)C1c1cccc(OC)c1 (stereo not drawn),i
COCc1nc(N(C)CCc2c(C)n[nH]c2C)c2cnn(C)c2n1,i
N#C/C(=C\c1ccccc1[N+](=O)[O-])c1nc(-c2ccc(Cl)cc2)cs1,31%*
NC(=O)CC[C@H](N)C(=O)O,i
COc1ccc2[nH]cc(C(=O)c3ccc(Cl)cc3)c(=O)c2c1,i

# High-throughput results as filed in PubChem.
